GSIS activator: GLuc luminescence reporter in INS-1E cells, primary screen for activators of glucose-dependent secretion of insulin; INS-1E GLuc reporter insulin secretion, 2-3 h; 0.61% of 370,000 active; AID 743287, 2014; activation, % at 16.6 µM;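 active means lowest replicate activation of at least 40%, so every replicate reaches that level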;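 further: 0% = median of neutral control wells and 100% = median of IBMX positive control wells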
hiPSC survival: enhancers of single-cell hiPSC survival, primary screen, ATPlite luminescence | 0.044% of 360,000 active | 100% = ROCK inhibitor wells, 0% = DMSO | AID 602274, 2012 | survival enhancement, % at 20 µM; in the data active means survival enhancement above about 18%;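 further: cells exposed to compounds for 16 hours before the ATP read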
ABCB6 inh 2: ABCB6 transporter inhibitors, primary screen, K562-ABCB6 cells, flow cytometry, MLPCN library | AID 602162, 2011 | K562-ABCB6 porphyrin accumulation, 1 h; hits give low values | fluorescence ratio to DMSO, % at 10 µM | 0.19% of 360,000 active | ATP-binding cassette sub-family B member 6 (Homo sapiens), Q9NP58;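 active means fluorescence ratio to DMSO below 75%, the collection mean minus 3 SD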;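 further: signal is porphyrin accumulated inside mitochondria; 100% equals median channel fluorescence of DMSO control wells; lower ratio means ABCB6 inhibition with less porphyrin fluorescence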
ARNT TACC3 PPI: disruptors of ARNT/TACC3 protein interaction, primary screen, biochemical, AlphaScreen, single concentration; AlphaScreen His-ARNT PAS-B/GST-TACC3 binding, luminescence; TACC3 fragment carries E629A point mutation; inhibition, % at 9.99 µM; 0.66% of 390,000 active; AID 623870, 2012;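 active means mean inhibition of replicates at least 50% and at least half of replicates each reaching 50%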;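 further: 0% = complete ARNT plus TACC3 wells and 100% = ARNT alone without TACC3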
NRP1-CendR mod: modulators of CendR peptide binding to NRP-1, primary screen, biochemical, fluorescence polarization, uHTS | Neuropilin-1 (Homo sapiens), O14786 | FAM-RPARPAR peptide binding to NRP-1 | inhibition, % at 25 µM | 0.85% of 360,000 active | AID 602438, 2012;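 active means inhibition or corrected inhibition above about 18%, plus a signal ratio from 0.5 to 1.5, limit read from the data, passing the limit was not always enough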
Target sequence (O14786 whole entry, looked up): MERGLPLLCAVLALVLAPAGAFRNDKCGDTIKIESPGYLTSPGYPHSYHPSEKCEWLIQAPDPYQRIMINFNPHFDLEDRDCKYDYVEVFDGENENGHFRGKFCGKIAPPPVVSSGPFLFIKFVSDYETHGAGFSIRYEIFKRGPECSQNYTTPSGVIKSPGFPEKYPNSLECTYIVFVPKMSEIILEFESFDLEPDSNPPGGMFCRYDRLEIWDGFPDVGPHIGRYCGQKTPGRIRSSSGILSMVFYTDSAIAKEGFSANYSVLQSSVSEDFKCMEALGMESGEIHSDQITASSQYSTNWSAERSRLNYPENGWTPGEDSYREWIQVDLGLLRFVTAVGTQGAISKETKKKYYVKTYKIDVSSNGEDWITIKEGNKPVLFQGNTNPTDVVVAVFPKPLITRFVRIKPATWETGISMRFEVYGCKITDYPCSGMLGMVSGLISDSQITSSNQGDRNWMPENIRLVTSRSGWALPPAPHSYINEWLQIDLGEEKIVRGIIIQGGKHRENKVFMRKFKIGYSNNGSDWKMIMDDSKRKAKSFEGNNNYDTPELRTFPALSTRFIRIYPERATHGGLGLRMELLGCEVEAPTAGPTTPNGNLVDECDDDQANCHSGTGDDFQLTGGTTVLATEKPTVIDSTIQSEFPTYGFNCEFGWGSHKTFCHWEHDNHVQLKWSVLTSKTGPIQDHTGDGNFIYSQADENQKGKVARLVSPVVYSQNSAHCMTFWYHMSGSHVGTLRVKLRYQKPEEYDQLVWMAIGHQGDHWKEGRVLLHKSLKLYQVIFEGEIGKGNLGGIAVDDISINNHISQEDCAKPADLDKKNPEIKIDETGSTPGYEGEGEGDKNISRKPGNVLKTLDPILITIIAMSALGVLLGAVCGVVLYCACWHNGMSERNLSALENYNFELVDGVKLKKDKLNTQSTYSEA
ARNT Alpha ctr-1: AlphaScreen signal interference compounds, dose response, artefact control for ARNT-TACC3 interaction inhibitor project, biochemical, luminescence, cherry-pick | shares compounds with ARNT TACC3 PPI | His-ARNT PASB-GST AlphaScreen artifact counter-screen | AC50, µM (top dose mostly 68 µM), for the others: top-dose activity change, negative = signal decrease | 50% of 1,200 active | AID 651705, 2012;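 active means every separate test run was called active for a drop in luminescence, with AC50 within twice the top valid dose, actives reach about 71 µM in these data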
ARNT Alpha ctr-2: AlphaScreen signal interference by compounds, dose response, artefact control for ARNT/TACC3 disruptor project, biochemical, dual-tagged ARNT, dry powder. shares compounds with ARNT TACC3 PPI. Dual-tagged His-ARNT PASB-GST AlphaScreen artifact counter-screen. AC50, µM. 70% of 45 active;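 active means luminescence drop, with half-maximal potency fitted within twice the sample's top valid dose, cut at about 70 µM in these data; inactive means the rest, including signal moving the wrong way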
Starred values were filed as active, the others as inactive; i = inactive; · = not tested or not shown; [ ] = dose if it differs, or a comment. An excerpt weighted towards active compounds, which were near 1.8% of everything screened.

SMILES | GSIS activator | hiPSC survival | ABCB6 inh 2 | ARNT TACC3 PPI | NRP1-CendR mod | ARNT Alpha ctr-1 | others
Cn1c(CCNC(=O)c2ccc(Cl)c(Cl)c2)nnc1SCc1ccc(Cl)c(Cl)c1 | -45 | -1 | 95 | 60* | 0 | -2%
Cc1nnc(NC(=O)CSc2nnc(CNC(=O)c3ccc(S(=O)(=O)N(C)C)cc3)o2)s1 | 7 | 0 | 98 | 63* | 7 | -2%
O=C(N[C@H]1CC[C@H](CCn2cc(-c3ccccn3)nn2)O[C@@H]1CO)c1ccncc1 | 10 | · | · | 65* | · | 48µM*
C[C@@H]1CCCCO[C@H](CN(C)C(=O)Nc2ccc(F)cc2)[C@H](C)CN([C@H](C)CO)C(=O)c2cc(NS(=O)(=O)c3ccc(F)cc3)ccc2O1 | 2 | · | · | -17 | · | ·
COc1cccc(/C=N/NC(=O)CNC(=O)c2cccnc2)c1O | 15 | 0 | 96 | 59* | 16 | 2%
Nc1ccccc1C(=O)N=Nc1[nH]c(N)c2ccccc12 | 5 | -6 | 99 | 62* | -8 | 56µM*
COc1ccc(C(=O)c2ccc(OC)c(OC)c2)cc1OC | · | 2 | 94 | -5 | 5 | ·
Cc1cccc(C(=O)NNC(=O)c2c(O)c3ccccc3n(C)c2=O)c1 | -24 | 0 | 96 | -4 | 1 | ·
CN1C(=O)[C@H]2[C@@H](/C=C/c3ccccc3)N3C(=O)CN(CC4CC4)C(=O)[C@@]3(C)[C@H]2C1=O | · | 5 | 100 | -3 | 4 | ·
O=C(Nc1nnc(-c2ccccc2)s1)c1cc(-c2ccccc2)on1 | · | · | · | · | · | -7%[38 µM]
c1ccc(CN2CCN(CCCNc3ccc4nnc(-c5ccccc5)n4n3)CC2)cc1 | · | -1 | 100 | 57* | 4 | 71µM*
O=C(c1cc(-c2ccccc2)on1)N1CCC(N2CCCC2)CC1 | · | · | · | · | · | 0%[38 µM]
COc1cccc(/C=N/NC(=O)CNC(=O)c2ccncc2)c1O | -4 | 0 | 103 | 56* | -1 | -12%
Cc1[nH]c(=O)[nH]c(=O)c1/C=N/NC(=O)[C@H](C)NC(=O)OC(C)(C)C | · | 0 | 111 | 54* | -1 | -4%
O=C(C[C@H]1CC[C@H]2[C@@H](COC[C@@H](O)CN2Cc2nccs2)O1)NCc1ccc(Cl)cc1 | -2 | · | · | 11 | · | ·
C[C@@H]1CCCCO[C@H](CN(C)C(=O)Nc2ccc3c(c2)OCO3)[C@@H](C)CN([C@@H](C)CO)C(=O)c2cc(NC(=O)CCCN(C)C)ccc2O1 | 25 | · | · | -13 | · | ·
CCOc1ccc(C2CC(c3ccc(CC)cc3)Nc3nc(N)nn32)cc1 (stereo not given) | 6 | -3 | 99 | 0 | -7 | ·
Cc1ccc(S(=O)(=O)N[C@@H]2CC[C@@H](CCn3cc(C4CCCC4)nn3)O[C@H]2CO)cc1 | 2 | · | · | · | · | ·
COc1ccccc1NC(=O)CSc1n[nH]c(-c2ccccn2)n1 | 30 | 0 | 98 | 61* | 11 | 11µM*
O=C(O)c1ccc(C2CCCCC2)cn1 | · | -2 | 102 | 63* | 6 | -22%
O=C(O)c1cc2c(cn1)[nH]c1ccccc12 | 6 | 0 | 91 | 75* | -17 | 9.7µM*
CC1CCc2nn(CC(=O)Nc3ccc(F)cc3F)cc2C1 (stereo not given) | -3 | 2 | 106 | 1 | -9 | ·
CCCC(=O)N1CCc2cc(OC)c(OC)cc2C1COc1ccccc1OC (stereo not given) | 4 | 1 | 97 | 8 | -11 | ·
O=C(/C=C1\SC(=O)N(CC(=O)Nc2ccc(Cl)cc2)C1=O)Nc1ccc(F)cc1 | 6 | -2 | 95 | -17 | -4 | ·
COc1cc(/C=N/NC(=O)CSc2n[nH]c(=O)[nH]c2=O)cc(OC)c1O | 3 | -2 | 103 | 57* | 3 | -37%
SMILES | GSIS activator | hiPSC survival | ABCB6 inh 2 | ARNT TACC3 PPI | NRP1-CendR mod | ARNT Alpha ctr-1 | others
CO[C@@H](CCO)[C@@H](O)c1ccc(O)c(F)c1 | · | · | · | -5 | · | ·
Cc1[nH]n(-c2ccccc2)c(=O)c1C(c1ccc(C(=O)O)cc1)c1c(C)[nH]n(-c2ccccc2)c1=O | -8 | -1 | 104 | 18* | -24 | -18%
O=C(c1cc(-c2ccccc2)on1)N1CCN(c2ccncc2)CC1 | · | · | · | · | · | -7%[38 µM]
CCCn1nc2cc(C(=O)NCc3ccc4c(c3)OCO4)ccc2c1OCC | -6 | 2 | 101 | 1 | -11 | ·
Cn1c(=O)[nH]c(=O)c2c1nc(N1CCCCCC1)n2CC(N)=O | 0 | 2 | 97 | -1 | 4 | ·
COC(=O)c1cn(-c2ccccc2)nc1-c1ccccc1 | · | -3 | 99 | -6 | 5 | ·
O=C(Nc1ccc(Cl)cc1)N[C@H]1CC[C@H](CCn2cc(C3(O)CCCC3)nn2)O[C@H]1CO | -16 | · | · | -4 | · | ·
O=C(NC[C@@H]1[C@H](c2ccccc2)[C@H](CO)N1Cc1ccccn1)C1CCCC1 | 1 | · | · | 53* | · | -25%[42 µM]
CCOc1cc(CNCc2ccccn2)cc(Cl)c1OC | 4 | 3 | 95 | 53* | 7 | -30%
Cc1ccc(C(=O)Nc2nc(-c3ccccc3)cs2)o1 | · | · | · | · | · | · | ARNT Alpha ctr-2=i
O=C(C1CC1)N1CC2(C1)[C@H](c1ccccc1)[C@@H](CO)N2C(=O)c1cccnc1 | 1 | · | · | · | · | ·
O=C(N/N=C/c1ccccc1O)C1SCCCS1 | -5 | 0 | 99 | 56* | 9 | -28%
O=C(Nc1ncc2ccccc2n1)c1cc(-c2ccccc2)on1 | · | · | · | · | · | 6%[38 µM]
O=C(N/N=C1/CCS(=O)(=O)c2ccc(F)cc21)c1cccnc1 | 10 | 2 | 99 | -8 | 20 | ·
O=C(Nc1ncc(-c2ccccc2)o1)c1cc(-c2ccccc2)on1 | · | · | · | · | · | -4%[38 µM]
N/C(=N\N=C\c1cccs1)SC1CC(=O)N(c2cccc([N+](=O)[O-])c2)C1=O (stereo not given) | 2 | -2 | 96 | -8 | -4 | ·
COc1ccc(NC(=O)N(C)C[C@@H]2OCc3cn(nn3)CCCC(=O)N([C@@H](C)CO)C[C@@H]2C)c(OC)c1 | 8 | · | · | · | · | ·
O=C1CN(C(=O)COC(=O)c2ccc([N+](=O)[O-])o2)c2ccccc2N1 | -3 | 2 | 98 | 42* | -42 | -1%
COCCN=c1scc(-c2ccco2)n1/N=C/c1ccc(O)c(O)c1O | 1 | 0 | 100 | 55* | -43 | 34µM*

Screening data: PubChem, several laboratories
